# From PubChem
# A selection: hits, their analogues and other compounds. The true share with any hit is near 1.6%.
# NR1D1 modulator – modulators of Rev-erb alpha DNA binding, primary screen, biochemical, FITC-DNA, fluorescence polarization, uHTS | Nuclear receptor subfamily 1 group D member 1 (Homo sapiens), P20393 | 370,000 compounds, 0.79% hits | Rev-erbα–FITC-DNA binding, 90 min | activity, % at 10 µM | AID 1259318, 2017;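 active = activity above about 14%, limit read from the data; passing the limit was not always enough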;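 note: 0% = DMSO wells with 35 nM protein and 100% = DMSO wells with 750 nM protein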
# Target sequence (P20393 whole entry, looked up): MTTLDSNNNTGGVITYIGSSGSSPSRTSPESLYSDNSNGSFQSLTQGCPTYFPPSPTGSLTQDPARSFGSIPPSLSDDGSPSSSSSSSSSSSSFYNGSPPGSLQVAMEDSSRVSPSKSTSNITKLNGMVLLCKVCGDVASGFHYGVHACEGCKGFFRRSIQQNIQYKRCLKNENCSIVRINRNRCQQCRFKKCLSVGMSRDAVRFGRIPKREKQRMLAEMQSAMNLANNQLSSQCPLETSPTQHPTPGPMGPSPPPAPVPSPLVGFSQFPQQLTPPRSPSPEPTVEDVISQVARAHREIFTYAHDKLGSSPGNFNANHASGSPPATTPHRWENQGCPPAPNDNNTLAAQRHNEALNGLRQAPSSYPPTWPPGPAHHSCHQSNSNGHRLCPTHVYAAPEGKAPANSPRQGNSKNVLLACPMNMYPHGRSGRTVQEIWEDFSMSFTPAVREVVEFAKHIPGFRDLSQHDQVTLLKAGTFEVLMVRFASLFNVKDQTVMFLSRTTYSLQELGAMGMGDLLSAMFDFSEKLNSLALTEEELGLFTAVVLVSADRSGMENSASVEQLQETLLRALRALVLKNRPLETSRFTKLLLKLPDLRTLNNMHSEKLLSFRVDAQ
# V-ATPase pH – regulators of yeast V-ATPase proton pumping, primary screen, pHLuorin cytosolic pH fluorescence. AID 504577, 2011. response, % at 10 µM. 350,000 compounds, 0.37% hits. S. cerevisiae; in the data active = response mostly above about 7.3%, no sharp cut-off; inactive = mostly below about 5.4%; note: actives read high
# NPR2 activator – human GC-B receptor activators, primary screen, HEK293 GC-B cells, cGMP TR-FRET, EC30 CNP; Atrial natriuretic peptide receptor 2 (Homo sapiens), P20594; 0% at EC30 CNP, 100% saturating CNP; activation, % at 10 µM; 370,000 compounds, 0.11% hits;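 active = activation at 10 µM reaching about 35% in either raw or pattern-adjusted values, limit read from the data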
# GC-A act – GC-A stimulated cGMP production enhancers – HEK293 GC-A cells, cGMP TR-FRET, EC30 ANP, primary screen; activation, % at 10 µM; 0% at EC30 ANP, 100% saturating ANP; 370,000 compounds, 0.14% hits; Atrial natriuretic peptide receptor 1 (Homo sapiens), P16066; in the data active = activation above about 40%
# PG9 Ab binder – binders of HIV-1 gp120 antibody PG9, primary screen, biochemical, TR-FRET. 360,000 compounds, 0.43% hits. TR-FRET gp120-PG9 antibody binding. inhibition, % at 6.7 µM; in the data active = inhibition above about 8.5%
# Active calls of the source: *; x = no result shown.
SMILES,NR1D1 modulator,V-ATPase pH,NPR2 activator,GC-A act,PG9 Ab binder
Cc1nn(C)cc1C(C)NC(=O)c1cc(COc2cccc3cnccc23)on1 (stereo unspecified),0,-1,-3,0,-3
Cc1ccc2sc(NC(=O)C3CC3)nc2c1C,-3,0,0,55*,2
COc1ccc(-c2c(C#Cc3ccsc3)c3cc(-c4ccc5[nH]ccc5c4)ccc3n2C)cc1,4,-1,1,1,-1
CCOC(=O)N1CCC(Nc2c(NCCN3CCN(Cc4ccccc4)CC3)c(=O)c2=O)CC1,-1,14*,1,-4,x
COc1ccccc1-c1cc(C(F)(F)F)nc(S(=O)(=O)CCCC(=O)N2CCOCC2)n1,2,1,4,70*,-1
N#Cc1cc(N2CCCCC2)c([N+](=O)[O-])cc1C#N,5,-6,-10,-5,-1
Cc1ccc(-c2cc(C(=O)NN=Cc3ccc(F)cc3)[nH]n2)cc1C,-4,x,-7,2,x
O=c1n(Cc2ccccc2Cl)c2sc3c(c2c2ncnn12)CCCC3,2,3,39*,25,-1
O=C(CCN1CCOCC1)c1ccc(Cl)cc1,1,1,-4,58*,0
Cc1ccc(-n2c(SCC(=O)Nc3ccccc3-c3ccccc3)nnc2-c2cnccn2)cc1,-2,x,-15,-18,x
COc1cccc(-c2nnc3n2N=C(c2ccc(Cl)cc2)CS3)c1,-4,x,13,14,x
O=C(CCC(=O)OCC(=O)c1ccc(-c2ccccc2)cc1)Nc1cccc(Cl)c1,5,-3,4,-2,9.0*
CC1CC1C(=O)Nc1nc(-c2ccc(Cl)s2)cs1 (stereo unspecified),3,6,5,51*,2
COc1ccc(Cl)cc1-c1cc(C(=O)NCc2ccc(F)cc2)[nH]n1,-3,x,21,43*,-1
CN(C)CCN(Cc1ccccc1)S(=O)(=O)c1ccc2c(c1)n(C)c(=O)c(=O)n2C,-2,-3,-2,0,0
O=C1COc2ccc(C(=O)COC(=O)Cc3c(F)cccc3Cl)cc2N1,0,-10,5,3,0
O=C(CCN1CCCC1)c1cccs1,11,2,0,50*,1
Cc1cc(N2CCOCC2)n2ncc(-c3ccc(Cl)cc3)c2n1,8,1,-3,13,1
Cc1c(C(=O)O)cccc1-n1c(C)cc(/C=N/Nc2ccc([N+](=O)[O-])cn2)c1C,10,16*,-2,1,-2
c1ccc(Cn2nnc3c(Nc4ccc5c(c4)OCO5)nc(C4CC4)nc32)cc1,5,2,41*,34,-2
Cc1[nH]c2ccccc2c1C(=O)c1cc(Cc2ccccc2)sc1N,-1,x,3,48*,1
O=C(O)c1cccc(CN2C(=O)c3ccccc3C2=O)c1,-4,2,13,-1,-1
COCCCNC(=O)C[C@H]1C[C@@]2(C(=O)OC)C(=C[C@H](C(C)C)O[C@@H]2C2CC2)N(CCC2=CCCCC2)C1=O,3,x,-4,-3,x
CC(C)(C)n1ncc2c(=O)n(Cc3c(F)cccc3Cl)cnc21,-3,2,40*,28,0
O=C(Nc1ccc(F)cc1)Nc1c(-c2ccc(F)cc2)nc2ncccn12,-6,x,7,2,x
SMILES,NR1D1 modulator,V-ATPase pH,NPR2 activator,GC-A act,PG9 Ab binder
CCn1c(SCC(=O)Nc2cc(C)on2)nc2c([nH]c3ccccc32)c1=O,0,-2,-1,59*,-4
O=C(CCN1CCCCCC1)c1ccccc1,2,-1,-1,71*,0
CNC(=O)c1sc(-c2ccc(Cl)cc2)nc1C,-1,2,1,46*,-1
Cc1nc(-c2ccc(Cl)cc2)sc1C(=O)NNC(=O)C(C)C,-5,4,2,43*,-3
COc1ccc(-c2c(-c3cc(OC)cc(OC)c3)n(C)c3ccc(-c4ccc(OC)c(F)c4)cc23)cc1,6,2,5,2,-2
O=C(COCc1ccccc1)N1CC[C@H]2[C@H](CCCN2Cc2ccccc2)C1,-3,x,0,3,x
COc1ccc(CC(=O)OCc2cc3cccc(C)c3[nH]c2=O)cc1,24,-2,-8,-5,x
COc1ccccc1C(=O)CN1C(=O)NC2(CCCc3ccccc32)C1=O (stereo unspecified),-7,-3,-2,-4,2
CC(=O)Nc1ccc(C(CCCc2ccccc2)C2=CCCCC2)cc1 (stereo unspecified),0,x,5,0,x
O=C(CN1C(=O)CCC1=O)Nc1nc(-c2ccc(Cl)s2)cs1,2,-3,1,54*,0
Cc1ccc(S(=O)(=O)N2CCN(C(=O)c3cccc(F)c3)CC2)cc1,-2,-1,-8,-4,-1
CCCCn1c(SCC(=O)N2CCC(C)CC2)nc2cc(S(N)(=O)=O)ccc21,-7,14*,-1,2,x
O=C(CCN1CCC(c2ccccc2)C1)c1cccs1 (stereo unspecified),-5,9,0,52*,2
C/C(C=NNC(=O)CSc1nnc(-c2ccc(Cl)cc2)n1-c1ccccc1)=C\c1ccccc1,-1,x,-2,-3,x
COCC1=C(C(=O)OC(C)OC(=O)OC(C)C)N2C(=O)[C@@H](NC(=O)/C(=N/OC)c3csc(N)n3)[C@H]2SC1 (stereo partly specified),6,x,x,x,x
COc1ccc(CCn2c(C)nc3c(c(=O)c4ccccc4n3C)c2=O)cc1,2,3,-7,-2,-1
COc1ccc(NC(=O)CCSc2cc(C)c3ccccc3n2)cc1,1,-2,-1,-8,-1
COC(=O)[C@H](Cc1ccccc1)NC(=O)[C@H]1C[C@@]2(N3CCCC3)c3ccccc3N(C(=O)OC(C)(C)C)[C@H]2N1C(=O)OC(C)(C)C,-3,x,-4,-4,x
O=C(CSc1nnc(COc2ccccc2)n1-c1ccccc1)Nc1ccc(S(=O)(=O)Nc2nccs2)cc1,-1,x,0,-2,x
Nc1nc(Nc2ccccc2)nc(NCc2ccco2)c1[N+](=O)[O-],2,-8,11,47*,-2
Cn1cncc1[C@@](N)(c1ccc(Cl)cc1)c1ccc2c(c1)c(-c1cccc(Cl)c1)cc(=O)n2C,14,x,x,x,x
N#Cc1cc2c(nc1SCC(=O)Nc1sc3c(c1C#N)CCC3)CCC2,9,0,-15,-12,1
CC(=O)c1ccc(S(=O)(=O)Nc2ccc(-n3cnnn3)cc2)cc1,-6,3,-4,2,0
c1ccc(-c2cc3c(N4CCN(c5ncccn5)CC4)ncnc3s2)cc1,14,-1,5,52*,3
Cc1c(NC(=O)C2CCCN(S(=O)(=O)c3ccccc3[N+](=O)[O-])C2)c(=O)n(-c2ccccc2)n1C (stereo unspecified),-1,x,-5,-1,x
